Screening results as filed in PubChem.
SW480 rerep: inducers of DNA re-replication in SW480 colon cancer cells | SW480 DNA re-replication, Hoechst DNA content imaging, 48 h | 340,000 tested, 1.8% active | Potency, µM (highest dose often 46.1 µM), without a hit: at the highest dose re-replication activation, actives largely listed as activators | AID 624297; further: % of control where 0% means no effect; nearly all actives have a fitted effect of over 55% in size
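Image-based DNA-content assay: after two days of treatment, nuclei were labelled with the DNA dye Hoechst and imaged, and hits were compounds raising the count of nuclei showing high fluorescence intensity.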
KB-3-1 tox: kills parental KB-3-1 adenocarcinoma cells; KB-3-1 viability, CellTiter-Glo ATP luminescence, 72 h; Potency, µM (series often up to 46.1 µM), hits mostly cytotoxic; 400,000 tested, 1.4% active; further: on the % scale 0 is the no-effect control and ±100 the full control effect; nearly all actives have a fitted effect of over 60% in size
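Viability of parental KB-3-1 cells, measured by CellTiter-Glo luminescence, followed a 72 h incubation at 37 °C with pinned compounds in phenol-red-free DMEM containing 10% FBS.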
MCF10A rerep: DNA re-replication induction in MCF 10a cells | MCF 10A DNA re-replication, Hoechst nuclear intensity, 48 h | Potency, µM (top dose mostly 46.1 µM), without a hit: at the highest dose activity, positive = re-replication, actives largely listed as activators | 350,000 tested, 2.9% active | AID 624296; further: % of control where 0% means no effect; nearly all actives have a fitted effect of over 50% in size
ELG1 repair inh: ELG1-dependent DNA repair inhibition. HEK293T ELG1-luciferase reporter, luminescence, 16 h; DNA damage induced by 5-fluorouridine. Potency, µM (titrated, usually from 46.1 µM), without a hit: top-dose activity change, negative = inhibition, hits mostly inhibitors. 330,000 tested, 2.3% active; further: on the % scale 0 is the no-effect control and ±100 the full control effect; nearly all actives have a fitted effect of over 55% in size
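Step one: seed 2,000 cells per well. Step two: pin-transfer compound or DMSO alongside 5-fluorouridine. Step three: incubate 16 hr, 37 °C, 5% CO2. Step four: add ONE-Glo, wait 30 min, read luminescence.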
KB-V1 cytotox: kills drug-selected multidrug resistant KB-V1 cells; KB-V1 MDR cells viability, CellTiter-Glo, 72 h; Potency, µM (series often up to 46.1 µM), most hits filed as cytotoxic; 400,000 tested, 3.4% active; further: on the % scale 0 is the no-effect control and ±100 the full control effect; nearly all actives have a fitted effect of over 60% in size
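qHTS viability screen in drug-selected KB-V1 MDR cells: 72 h compound treatment at 37 degrees C, ATP luminescence end point.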
Active calls of the source: *; i = inactive; ? = inconclusive; . = no result shown; [ ] = remark or other dose. This is a sample that favours compounds with a hit; in the whole collection about 8.1% have one here. The call rests on the fitted dose curve; in most records, active means well fitted curve in the direction sought with a large enough effect; inconclusive means small, poorly fitted or top-dose-only effect, or another doubt; inactive means no such curve, though single readings can be large; an effect the other way counts as inactive or inconclusive. Potency means the concentration at half of the fitted maximal effect.

SMILES | SW480 rerep | KB-3-1 tox | MCF10A rerep | ELG1 repair inh | KB-V1 cytotox
O=S(=O)(c1ccccc1)N1CCN(Cc2ccccc2)c2ccccc21 | 1% | i | 2% | . | 18µM*
Cn1ncc([N+](=O)[O-])c1C(=O)Nc1cccc2ccccc12 | 0% | i | 2% | -14% | i
C=CCN1C(=O)C(CC(=O)O)SC1=Nc1ccc(C)cc1 (stereo not drawn) | -19% | i | 2.6µM* | 1% | i
CCC(C)(C)n1nnnc1C(C(C)C)N(CCN1CCOCC1)Cc1cc2cccc(C)c2[nH]c1=O (stereo not drawn) | 3% | i | 4% | -20% | 15µM*
CN(C)/C=C/C(=O)c1ccc(Br)cc1 | 1% | i | ? | ? | i
NS(=O)(=O)c1ccc(NC(=O)CN2CCc3ccccc32)cc1 | -6% | i | -1% | -5% | i
CC(C)(C)OC(=O)N1CCC[C@H]1C(=O)O | -21% | i | 24% | ? | i
O=[N+]([O-])c1ccc(C[n+]2cccc3ccc4cccnc4c32)cc1 | 12% | i | ? | 7.3µM* | i
Cc1onc(-c2ccccc2Cl)c1C(=O)OCC(=O)Nc1cccc(S(=O)(=O)N(C)C)c1 | 9% | ? | 12% | 16µM* | 8.2µM*
C=CCN(CC=C)C(=O)c1ccc(OC2CCN(S(=O)(=O)N(C)C)CC2)cc1 | -3% | ? | -2% | ? | 21µM*
COc1ccccc1N1CCN(S(=O)(=O)CCNC(=O)c2cc(OC)c(OC)c(OC)c2)CC1 | ? | 6.5µM* | ? | ? | i
COc1cc(S(=O)(=O)NCCOC23CC4CC(CC(C4)C2)C3)c(OC)cc1Cl | -8% | ? | ? | 16µM* | 5.8µM*
Cc1cccc(OCCN2C(=O)C(=O)c3cc(C)ccc32)c1 | ? | ? | 18µM* | -11% | ?
O=C(O)c1cccc(NC(=O)c2ccc(COc3ccc(Cl)cc3)cc2)c1 | -2% | i | 1% | ? | ?
CCNC(=O)C1CCCN(C(=O)c2ccc3ccccc3c2)CC1 (stereo not drawn) | . | i | . | . | i
O=C(COC(=O)c1ccccc1O)NC12CC3CC(CC(C3)C1)C2 | 1% | i | 4% | ? | i
CCOC(=O)C1CCN(S(=O)(=O)c2ccc3c(c2)N(C(C)=O)CC(C)S3)CC1 (stereo not drawn) | 8% | ? | -1% | 7% | ?
CC1CN(C(=O)C2CCCC2)C(C)CN1C(=O)C1CCCC1 (stereo not drawn) | -2% | i | 1% | 14% | 10µM*
Cc1ccc(S(=O)(=O)C2(C(=O)N3CCCCCC3)CC2)cc1 | 0% | i | -1% | ? | 23µM*
CN(c1cccc(NC(=O)CN(c2ccc(Cl)c(Cl)c2)S(=O)(=O)c2ccccc2)c1)S(C)(=O)=O | . | i | 24% | 16µM* | ?
Nc1cc(SCc2ccc([N+](=O)[O-])cc2)ncn1 | -7% | i | -3% | . | i
O=C(c1ccc2c3n(nc2c1)-c1ccccc1CO3)N1CCOCC1 | -2% | 7.3µM* | 16% | ? | ?
Cc1cccc(Nc2nc(N)c([N+](=O)[O-])c(N3CCCC(C)C3)n2)c1 (stereo not drawn) | ? | ? | ? | 26µM* | ?
Cc1ccc(NC(=S)NNC(=S)Nc2ccc(C)cc2)cc1 | -5% | 3.7µM* | 25% | . | ?
Cn1nnc2cc(C(=O)N3CCC(c4ccccc4)C3)ccc21 (stereo not drawn) | -3%[9.22 µM] | i | -3% | ? | i
SMILES | SW480 rerep | KB-3-1 tox | MCF10A rerep | ELG1 repair inh | KB-V1 cytotox
COc1ccc(/C=C/C(=O)NC(=S)Nc2ccccc2)cc1OC | 18µM* | i | 17% | ? | i
COc1ccc(C(=O)CC(=O)c2ccccc2O)cc1 | -4% | i | 12% | ? | i
CCn1c(-c2cc(-c3ccc(C)cc3)nc3ccccc23)n[nH]c1=S | -6% | i | -1% | -4% | i
COC(=O)c1ccc(NC(=O)C2CCN(C(=O)c3cc(OC)c(OC)c(OC)c3)CC2)cc1 | -3% | i | -2% | -15% | i
COC(=O)[C@@]12C[C@@H](CC(=O)N3CCN(C(=O)c4ccco4)CC3)C(=O)N(Cc3cccc4ccccc34)C1=CCC(C)(C)C2 | . | ? | . | . | 23µM*
COc1ccccc1Nc1ncnc2c1c(C)c(C)n2CCCN(C)C | 21µM* | i | ? | -5% | i
O=C(Nc1ccccc1F)c1ccc([N+](=O)[O-])s1 | 15µM* | ? | ? | 23µM* | ?
COc1cc(/C=N/N=C2/NC(=O)C(Cc3ccccc3)S2)ccc1O (stereo not drawn) | 28% | i | 18µM* | ? | ?
Cc1ccc(N=C2NC(=O)/C(=C\c3ccsc3)S2)c(C)c1 | 3% | i | 18µM* | -27% | 18µM*
O=C(Nc1ccc(Cl)cc1)N1CCC(c2nc(-c3cccs3)no2)CC1 | ? | i | ? | ? | i
Cc1ccc(S(=O)(=O)N2[C@@H](c3cccc(C)c3)C(C(=O)O)=C[C@H]2C(C)(C)C)cc1 | -11%[9.22 µM] | i | -8% | -2% | i
O=C(c1ccc(Cl)cc1)N1CCC(O)(CSc2ccccc2)CC1 | -3% | i | 3% | -16% | i
Cc1ccc2[nH]c(C)c(/C=C/c3cc[n+](C)cc3)c2c1 | ? | 2.1µM* | 47% | 2.6µM* | i
COc1ccc(N(CC(=O)NC2CC2)S(=O)(=O)c2ccccc2)cc1 | -17% | i | -2% | -4% | i
O=C(Nc1nc([C@@H]2O[C@H](CO)[C@@H](O)[C@H](O)[C@H]2O)cs1)NC(c1ccccc1)c1ccccc1 | . | 18µM* | . | . | i
CCc1ccc2c(CN3CCN(S(=O)(=O)c4ccccc4F)CC3)cc(=O)oc2c1 | 15% | i | 4% | 23µM* | i
OCc1ccc(O)c2ncccc12 | 16µM* | ? | ? | ? | ?
Cc1cc(SCC(=O)c2ccc(O)c(O)c2)n2nc(C)c(-c3ccccc3)c2n1 | 7.3µM* | ? | ? | ? | ?
CCc1ccc(C(=O)NC2CCCCC2)s1 | -4% | i | ? | ? | ?
COc1ccc(CCC(=O)Nc2cccc(S(=O)(=O)N3CCCCCC3)c2)cc1OC | 22% | i | 13% | ? | i
O=C(NCc1ccccc1)c1cc(C2CCCCN2C(=O)c2ccc3c(c2)CCO3)on1 (stereo not drawn) | . | i | . | . | i
CN1CCN(S(=O)(=O)c2ccc(Nc3ccc(F)cc3)c([N+](=O)[O-])c2)CC1 | 29µM* | i | ? | 5% | ?
CCc1ccc(S(=O)(=O)Nc2cccc(C3OCCCO3)c2)cc1 | -13% | i | -1% | 12µM* | i
CC(C)Cc1nnc(NC(=O)Cc2ccc([N+](=O)[O-])cc2)s1 | 0% | ? | -35% | 2% | i
COc1cc(C(=O)Nc2sc3c(c2C(=O)NCc2ccco2)CCCC3)cc(OC)c1OC | -3% | i | 18µM* | ? | i
